According to the supplement of paper PMC12669032:
Unmarked numbers belong to inactive results.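 How the source made its calls: active = AUC reduced over 20% with Padj below 0.05 in at least 2 of 3 replicates; inactive = otherwise.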

Assays:
Assay in all cases: growth AUC relative to DMSO control (median of replicates) (fraction); higher = more growth (less inhibition), active = hit call of the paper
Details in all cases: 20 µM; 24 h
Coprococcus comes = test system: Coprococcus comes
In short: (§1)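 For each compound at 20 µM (1% DMSO), gut bacterial monocultures seeded at OD600 0.05 grew anaerobically in mGAM at 37 °C in round-bottom 96-well plates. Hourly OD600 readings over 24 h gave growth curves whose minimum OD was set to 0. Area under these curves was normalised to the plate median of solvent-only wells, or to row and column medians on the industrial chemical plate. Values are medians of three biological replicates grown on separate days.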

Escherichia coli ED1a = test system: Escherichia coli ED1a
In short: as §1

Escherichia coli IAI1 = test system: Escherichia coli IAI1
In short: as §1

Eubacterium rectale = test system: Eubacterium rectale
In short: as §1

[1] = test system: Fusobacterium nucleatum subsp. animalis
In short: as §1

Lactobacillus gasseri = test system: Lactobacillus gasseri
In short: as §1

Lactobacillus paracasei = test system: Lactobacillus paracasei
In short: as §1

Odoribacter splanchnicus = test system: Odoribacter splanchnicus
In short: as §1

[2] = test system: Parabacteroides distasonis
In short: as §1

Parabacteroides merdae = test system: Parabacteroides merdae
In short: as §1

Roseburia intestinalis = test system: Roseburia intestinalis
In short: as §1

Streptococcus salivarius = test system: Streptococcus salivarius
In short: as §1

| Compound | growth AUC (Coprococcus comes) | growth AUC (Escherichia coli ED1a) | growth AUC (Escherichia coli IAI1) | growth AUC (Eubacterium rectale) | growth AUC [1] | growth AUC (Lactobacillus gasseri) | growth AUC (Lactobacillus paracasei) | growth AUC (Odoribacter splanchnicus) | growth AUC [2] | growth AUC (Parabacteroides merdae) | growth AUC (Roseburia intestinalis) | growth AUC (Streptococcus salivarius) |
| --- | --- | --- | --- | --- | --- | --- | --- | --- | --- | --- | --- | --- |
| CCOP(=S)(OCC)Oc1nc(Cl)c(Cl)cc1Cl | 0.995 | 1.02 | 1.01 | 1.11 | 0.982 | 0.992 | 0.993 | 1 | 0.963 | 0.96 | 1.01 | 1.06 |
| CCOP(=S)(OCC)SCCS(=O)(=O)CC | 1.02 | 1.05 | 0.994 | 1.02 | 1 | 0.903 | 1.01 | 1.06 | 1.04 | 0.991 | 0.971 | 0.994 |
| Clc1ccc(C2(Cn3cncn3)CC(Br)CO2)c(Cl)c1 (stereo unspecified) | 0.997 | 0.989 | 1 | 0.806 | 0.914 | 0.891 | 0.987 | 0.961 | 0.952 | 0.924 | 0.99 | 0.988 |
| CC(C)N1C(=O)N(c2ccccc2)CSC1=NC(C)(C)C | 0.943 | 0.967 | 1.02 | 0.956 | 0.966 | 0.963 | 1.03 | 1.02 | 0.946 | 0.997 | 1.02 | 0.953 |
| N#Cc1c[nH]cc1-c1cccc2c1OC(F)(F)O2 | 1.05 | 0.969 | 0.978 | 0.857 | 0.888 | 0.866 | 0.908 | 0.985 | 0.759 (active) | 0.88 | 1.07 | 0.962 |
| CN(C)C(=O)Nc1ccc(Cl)cc1 | 0.985 | 1.01 | 0.97 | 0.996 | 1.02 | 1.05 | 1.03 | 0.963 | 0.938 | 1 | 0.979 | 0.971 |
| c1coc(-c2nc3ccccc3[nH]2)c1 | 1.02 | 1.01 | 0.986 | 1.09 | 0.985 | 0.949 | 0.997 | 0.879 | 0.977 | 0.961 | 1.04 | 0.984 |
| CCOP(=S)(OCC)SCS(=O)C(C)(C)C (stereo unspecified) | 1.05 | 1.04 | 1.01 | 1.01 | 1.07 | 0.959 | 0.754 | 1.04 | 1.01 | 1.01 | 1.04 | 1.04 |
| CCOP(=O)(OCC)Oc1ccc(S(C)(=O)=O)cc1 | 1.01 | 0.98 | 0.977 | 1.13 | 0.996 | 1 | 0.976 | 1 | 1.11 | 1.03 | 0.974 | 1.02 |
| CCS(=O)(=O)Oc1ccc2c(c1)C(C)(C)CO2 | 1.08 | 1.02 | 1.02 | 0.83 | 0.966 | 1.06 | 1 | 1.07 | 1.03 | 0.963 | 1.04 | 1.03 |
| COP(=S)(OC)Oc1ccc(S(=O)(=O)N(C)C)cc1 | 0.984 | 1 | 0.985 | 0.998 | 0.894 | 0.925 | 0.935 | 0.977 | 1.01 | 0.969 | 0.971 | 1.04 |
| O=C(O)CCCOc1ccc(Cl)cc1Cl | 1.05 | 0.984 | 0.981 | 1.18 | 0.933 | 1.01 | 1 | 1.11 | 0.919 | 0.979 | 0.966 | 0.969 |
| CNC(=S)S | 1.03 | 1.02 | 1.02 | 1.03 | 1.08 | 1.02 | 1.1 | 1.05 | 1.03 | 1.05 | 1.1 | 0.997 |
| Cc1[nH]c(=O)n(C(C)(C)C)c(=O)c1Cl | 0.999 | 0.983 | 0.942 | 1.01 | 0.978 | 0.927 | 1.06 | 1.02 | 0.968 | 0.995 | 0.986 | 1.02 |
| CCCN(CCC)c1c([N+](=O)[O-])cc(C(F)(F)F)cc1[N+](=O)[O-] | 1 | 1.02 | 1.01 | 1.01 | 1.03 | 1.03 | 1.09 | 1.01 | 1.09 | 1.01 | 1 | 1.04 |
| COP(=S)(OC)Oc1ccc([N+](=O)[O-])c(C)c1 | 0.982 | 0.986 | 0.979 | 1.1 | 0.994 | 1.01 | 1.01 | 0.962 | 0.89 | 0.944 | 0.949 | 0.991 |
| CCCOCC(=Nc1ccc(Cl)cc1C(F)(F)F)n1ccnc1 | 0.505 (active) | 0.994 | 0.995 | 0.382 (active) | 1.11 | 0.894 | 0.938 | 0.932 | 0.746 (active) | 0.894 | 0.805 | 0.982 |
| CCOP(=S)(OCC)SCSCC | 0.985 | 0.987 | 0.956 | 1.17 | 0.99 | 0.97 | 0.952 | 0.984 | 0.921 | 0.947 | 0.962 | 1.02 |
| CC(C)C(C(=O)OC(C#N)c1cccc(Oc2ccccc2)c1)c1ccc(OC(F)F)cc1 (stereo unspecified) | 1.02 | 0.998 | 0.979 | 0.848 | 0.968 | 1.01 | 1.02 | 1.07 | 0.983 | 0.971 | 0.977 | 0.993 |
| Cc1cc(Cl)ccc1N=CN(C)C | 1.01 | 0.998 | 0.963 | 1.16 | 0.978 | 1.04 | 0.997 | 1.01 | 1.03 | 0.988 | 1.02 | 0.998 |
| Cc1cccc(C)c1N | 1.02 | 0.978 | 0.985 | 0.997 | 0.927 | 1.02 | 0.936 | 1.03 | 1.01 | 0.999 | 0.977 | 1.04 |
| COc1cc(OC)nc(NC(=O)[N-]S(=O)(=O)c2ncccc2OCC(F)(F)F)n1.[Na+] | 0.957 | 0.993 | 0.982 | 1.04 | 1.08 | 0.9 | 1.04 | 0.932 | 1.03 | 0.974 | 1.01 | 0.885 |
| COP(=O)(OC)Oc1ccc([N+](=O)[O-])cc1 | 1.07 | 1.03 | 0.996 | 1.17 | 1.09 | 0.998 | 1.02 | 0.954 | 0.981 | 1.02 | 1.04 | 1.03 |
